From PubChem
PfHsp40 rescue – rescue of yeast from PfHsp40 toxicity, primary screen, S. cerevisiae, ATP luminescence; S. cerevisiae expressing PfHsp40, growth rescue; growth rescue, % at 12.5 µM; hit rate 0.68% among 340,000; in the data active = growth rescue above about 28%, passing the limit was not always enough;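 note: yeast W303a lacking pdr1 and pdr3 grown in galactose medium; growth measured after three days at 30 °C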
BJeLR viability – MLPCN primary cell-based screen for lethality selective to Ras in HRASV12 cells | BJeLR (HRASV12) viability, CellTiter-Glo ATP luminescence, 48 h | inhibition, % (test concentration not listed) | hit rate 0.17% among 300,000; in the data active = inhibition above about 50%
3CLpro inhibitor – SARS-CoV 3CLpro protease inhibitors, primary screen, biochemical, quenched FRET; hit rate 0.14% among 290,000; recombinant SARS-CoV 3CLpro, quenched FRET peptide cleavage; inhibition, % at 6 µM; in the data active = inhibition above about 12%
DUSP3 inh – VHR1 phosphatase inhibitors, primary screen, biochemical, absorbance, uHTS; Dual specificity protein phosphatase 3 (Homo sapiens), P51452; recombinant VHR phosphatase, pNPP absorbance; inhibition, % at 13.3 µM; hit rate 0.52% among 290,000; in the data active = inhibition above about 50%
Target sequence (P51452 whole entry, looked up): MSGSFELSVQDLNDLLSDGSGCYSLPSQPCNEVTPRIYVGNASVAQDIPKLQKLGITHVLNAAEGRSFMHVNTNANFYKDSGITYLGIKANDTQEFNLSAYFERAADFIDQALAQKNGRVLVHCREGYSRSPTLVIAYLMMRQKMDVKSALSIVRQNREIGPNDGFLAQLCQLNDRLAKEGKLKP
Vc quorum ag – inducers of Vibrio cholerae quorum light production without autoinducers, primary screen, BH1578 luxS cqsA deficient, single point; activation, % at 18.7 µM; hit rate 0.16% among 350,000; AID 588436, 2011; V. cholerae BH1578 lux reporter, luminescence, 6 h; in the data active = activation mostly above about 9.7%, no sharp cut-off
MazEF act – activators of E. coli MazEF toxin-antitoxin RNase, primary screen, biochemical, fluorescence, uHTS | AID 504720, 2011 | activation, % at 20 µM | Endoribonuclease toxin MazF (Escherichia coli (strain K12)), P0AE70 | FAM/BHQ RNA-DNA oligo cleavage fluorescence, 5 h | hit rate 0.32% among 350,000; in the data active = activation above about 50%
Target sequence (P0AE70 whole entry, looked up): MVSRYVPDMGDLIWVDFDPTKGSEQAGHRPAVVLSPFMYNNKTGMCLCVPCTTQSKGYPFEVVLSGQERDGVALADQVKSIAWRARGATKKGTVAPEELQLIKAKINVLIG
* = called active by the depositor; i = inactive; x = no result given; + = active, no number. Compounds with a hit are over-represented: about 1.7% of the library has one in this group of screens.

SMILES	PfHsp40 rescue	BJeLR viability	3CLpro inhibitor	DUSP3 inh	Vc quorum ag	MazEF act
COc1cc(-c2ccc3c(=O)c4ccccc4n(C)c3c2)cc(OC)c1OC	28*	-7	-8	25	-1	15
CCn1c(C)cc(C=C2C(=O)c3ccccc3C2=O)c1C	-1	1	0	10	-1	79*
O=C(NCc1ccccc1Cl)c1ccc2nc([C@@H]3O[C@H](CO)[C@@H](O)[C@H]3O)[nH]c2c1	x	x	x	x	-1	x
COc1ccccc1N1CCN(C2CCCN(C(=O)CCN3CCCCO3)C2)CC1 (configuration not stated)	-1	-10	-9	51*	-3	13
O=C(NCc1ccccc1)C1=C[C@@H](C2CC2)C[C@@H](OCc2ccc(CO)cc2)O1	55*	-8	-2	12	0	12
COc1ccc(Cl)cc1NC(=O)CN1C(=O)C(=O)N(C2CCCC2)C1=O	x	x	x	x	i	3
COc1ccc2cc(/C=C/C(=O)c3ccco3)c(Cl)nc2c1	x	-9	-2	24	x	x
CN(Cc1ccccc1)C(=O)C(=O)c1c[nH]c2ccccc12	x	x	x	x	i	6
CCOCc1c(C(=O)Nc2ccccc2N2CCN(C)CC2)oc2ccccc12	-1	x	x	x	-1	-1
N#Cc1cccc(N=Cc2c(O)ccc3ccccc23)c1	-1	-6	6	-4	0	-3
CCCCOc1ccc(C(=O)NNC(=S)NC(=O)CC)cc1	61*	7	4	-7	0	2
CCC(NC(=S)NCc1ccc(F)cc1)c1ccc(C(C)C)cc1 (configuration not stated)	472*	1	6	6	-1	-2
Fc1ccc(Nc2nc(N/N=C/c3ccco3)nc(N3CCCCC3)n2)cc1	102*	1	3	3	0	8
CCC(Cc1c(I)cc(I)c(N)c1I)C(=O)O (configuration not stated)	187*	x	x	x	0	-5
COc1ccc(C2=C(N)c3ccccc3C2=O)cc1	1	1	3	-1	0	-2
NC(=S)NN=Cc1nccc2c(C(F)(F)C(F)(F)C(F)(F)F)cccc12	x	x	x	x	i	4
COc1ccc(Cn2c3ccc(OC)cc3c3nc4ccccc4nc32)cc1	0	-8	9	10	-2	65*
O=c1nc(N/N=C/c2ccccn2)cn[nH]1	617*	-6	2	2	0	-5
CCN(CC)c1ccc(/C=N/NC(=O)c2ccco2)cc1	-1	1	-3	-5	-1	-13
Cn1cccc1/C=C1\SC(=O)N(c2ccccc2)C1=O	-1	7	-2	3	-1	88*
Cc1ccc(C(=O)Cn2nnc3ccccc32)cc1	-1	-2	6	22	-5	2
Cc1cc(C)c(-c2noc(C(=O)OC(C)(C)C)c2C(=O)OC(C)(C)C)c(C)c1	-1	3	9	1	51*	-2
CCCCN(C)C(=O)C1CCCN(S(=O)(=O)c2ccc3c(c2)oc(=O)n3C)C1 (configuration not stated)	0	-13	-3	13	0	9
O=C(Nc1ccc2oc(=O)ccc2c1)c1ccc(-c2cccc([N+](=O)[O-])c2)o1	x	7	-8	58*	-3	-33
COc1cc2c3nnc(-c4ccccc4)c-3cn(Cc3ccccc3F)c2cc1OC	x	x	-8	16	x	734*
SMILES	PfHsp40 rescue	BJeLR viability	3CLpro inhibitor	DUSP3 inh	Vc quorum ag	MazEF act
CCN(CC)S(=O)(=O)c1ccc(/C(O)=C2/C(=O)C(=O)N(CCOC)C2c2ccccc2)cc1 (configuration not stated)	97*	-11	3	-2	i	4
CC12CCC(=O)N1C(C(=O)Oc1cccc(F)c1)CS2 (configuration not stated)	x	x	x	x	-1	3
Cc1ccc(OC(=O)N2CCOCC2)cc1	0	-5	0	9	x	4
NC(=O)c1c(NC(=O)COC(=O)c2ccc(O)c(Cl)c2)sc2c1CCCC2	0	x	x	x	9	-10
COc1ccc(NC(=O)Nc2cccc3c2O[C@H](CN(C)S(=O)(=O)c2c(C)noc2C)[C@@H](C)CN([C@H](C)CO)C3=O)cc1	0	x	x	x	-1	5
CCC(c1ccccc1)c1noc(CCN(CC)CC)n1 (configuration not stated)	x	x	x	x	i	-1
NNC(=O)c1sc(-c2ccc(Cl)cc2)cc1N	-1	9	0	51*	i	-4
